Compound activity deposited in PubChem BioAssay by several laboratories.
HIF activator – HIF pathway transcriptional activators, primary screen, cell-based, U2OS HRE-luciferase, luminescence; U2OS HRE-luciferase reporter; normalized: DMSO 0%, desferrioxamine 100%; activation, % at 7.5 µM (by protocol); 300,000 compounds, 0.32% hits;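 active means mean activation of at least 10% of the iron chelator positive control signal, with at least half of replicates also reaching 10%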
Mot1-301 SUMO – yeast Mot1-301 growth rescue at high temperature, primary screen, SUMOylation pathway inhibitor project, S. cerevisiae, ATP luminescence, 38.5C. AID 2716, 2010. 320,000 compounds, 1% hits. S. cerevisiae Mot1-301 growth rescue; percent above DMSO median, 100 means doubled. growth rescue, % at 18.8 µM;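 active means every valid replicate shows activation above 250% relative to neutral control wells; inactive means the rest, any valid replicate at or below 250%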;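 further: OY570 slx delta 5 strain wells were the positive control but not used for scaling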
PfM18AAP inh – PfM18AAP inhibitors, malaria aminopeptidase, primary screen, biochemical, QFRET, recombinant enzyme | M18 aspartyl aminopeptidase (Plasmodium falciparum 3D7) | H-Glu-NHMec fluorogenic cleavage | inhibition, % at 7.35 µM | 290,000 compounds, 1.2% hits;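 active means inhibition above the campaign mean inhibition over all tested compounds plus 3 SD, cut at about 28% in these data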;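 further: 0% = plate median of test compound wells and 100% = 2 mM ZnCl2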
ALR inh – inhibitors of human ALR sulfhydryl oxidase, primary screen, biochemical, H2O2 detection, HRP-luminol luminescence, single point; 290,000 compounds, 3.8% hits; FAD-linked sulfhydryl oxidase ALR (Homo sapiens), P55789; AID 485317, 2010; purified ALR, DTT oxidation; inhibition, % (test concentration not listed);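 active means mean replicate inhibition above about 79%, with every replicate also reaching it, limit read from the data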
Target sequence (P55789 whole entry, looked up): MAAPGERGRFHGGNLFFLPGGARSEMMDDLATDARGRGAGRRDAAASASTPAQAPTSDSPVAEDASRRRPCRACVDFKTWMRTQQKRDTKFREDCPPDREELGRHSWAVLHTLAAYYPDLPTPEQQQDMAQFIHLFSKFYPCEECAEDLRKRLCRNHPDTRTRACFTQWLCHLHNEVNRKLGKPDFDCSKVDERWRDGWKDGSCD
* = called active by the depositor; u = inconclusive; x = no result given. Compounds with a hit are over-represented: about 5.3% of the library has one in this group of screens.

SMILES	HIF activator	Mot1-301 SUMO	PfM18AAP inh	ALR inh
O=C(O)c1cc(N/N=C/c2ccc3c(c2)OCCO3)ccc1Cl	x	10.4	4.5	93.1*
CC1(c2ccc(Cl)cc2Cl)NC(=O)N(CC(=O)Nc2ccc3[nH]c(=O)[nH]c3c2)C1=O (configuration not stated)	0.7	-11.1	x	-2.8
CN=c1scc(C)n1/N=C/c1ccc(O)cc1	x	-1.7	16.5	98.8*
CCc1cc(C(=O)COc2ccccc2F)c(O)cc1O	0.4	40.0	-3.6	35.7
COc1ccc(C(Nc2ccccn2)c2oc(CO)cc(=O)c2O)cc1 (configuration not stated)	0.1	4.9	-0.1	97.9*
CCN(CCCNS(=O)(=O)c1ccc2c(c1)CCN2C(C)=O)c1cccc(C)c1	-0.5	-0.9	-8.7	96.7*
CCCc1cc(=O)n2nc(N3CCC(C(=O)NCc4ccco4)CC3)sc2n1	0.4	13.4	-1.4	-2.5
COC(=O)C1C(=O)N2CCCSC2=C(C#N)C1c1cccs1 (configuration not stated)	35.1*	4.0	1.4	18.9
C[n+]1cc[nH]c1SCC(=O)c1ccccc1	1.6	125.0	9.7	19.3
Cc1ccc(S(=O)(=O)N2CCOCC2)cc1NC(=O)CSc1nnc(NC2CC2)s1	x	-14.8	x	-14.5
Cc1ccc(NC2CCCN(C(=O)CCCN3CCCCC3=O)C2)cc1C (configuration not stated)	1.3	-12.6	16.0	98.5*
Cc1ccc(C(=O)/C=C/C(=O)O)cc1	-0.4	80.2	-23.6	98.1*
COc1ccccc1C(O)c1nccn1C (configuration not stated)	0.2	180.0	-1.6	-5.9
COc1cc(OC)c2c(=O)cc(-c3ccccc3)oc2c1	3.5	6.7	4.9	-27.8
S=C(N=Nc1ccccc1)NNc1ccccc1	0.5	7.3	1.8	99.3*
NC(=S)N=Nc1c(O)n(CCCl)c2ccc(Cl)cc12	-0.6	341.4*	7.5	8.0
O=C1[C@@H]2Cc3c([nH]c4ccccc34)C(c3ccc(Cl)cc3)N2C(=O)CN1CCO (some centres not stated)	-1.1	-0.8	3.4	99.0*
C=CCN(c1ccccc1)S(=O)(=O)c1cc2c(cc1C)NC(=O)CO2	0.0	-12.7	7.5	-3.2
COc1ccc(NC2CCCN(C(=O)CCCN3CCCCC3=O)C2)cc1 (configuration not stated)	0.7	180.5	5.8	98.7*
COc1ccc(N2CCN(C(=O)CN(C)S(=O)(=O)c3cnc[nH]3)CC2)cc1	-0.2	2.5	-0.2	87.3*
C=CCNc1nc2c3ccccc3n(C(C)=O)c2s1	-0.5	-22.0	3.4	96.3*
CNC(=O)c1ccc(Nc2nnc(-c3ccc(C(N)=O)cc3)c3ccccc23)cc1	0.2	-23.9	0.1	-16.2
COc1ccc(NS(=O)(=O)c2ccc(N3CCCC3)c(N)c2)cc1	0.3	-13.4	7.8	92.5*
CCCCCCC1(C)NC(=S)N(c2ccccc2)N1 (configuration not stated)	-0.2	84.2	11.0	-8.6
Cc1ccnc(NC(c2ccccc2O)c2oc(CO)cc(=O)c2O)c1 (configuration not stated)	0.1	6.1	17.1	98.0*
SMILES	HIF activator	Mot1-301 SUMO	PfM18AAP inh	ALR inh
COc1cccc(NC(=O)Cn2c(=O)n(CC3CCCO3)c(=O)c3ccccc32)c1 (configuration not stated)	0.0	-16.8	5.3	-5.9
Cc1[nH]c2ccccc2c1C(=O)CN1CCSCC1	0.0	-19.5	-4.1	97.2*
CCc1nc2cc(CC(=O)O)ccc2o1	-0.6	164.3	-1.6	x
c1cn2c(Nc3ccc4c(c3)OCCO4)c(-c3ccc(N4CCOCC4)cc3)nc2cn1	0.9	2.4	1.0	u
O=S(=O)(NCCCN1CCN(c2ccccc2F)CC1)c1cccc2cccnc12	x	3.8	-6.9	95.3*
O=C(N/N=C/c1cc(Br)cc(Br)c1O)c1cccc(N2CCCC2=O)c1	9.6*	-14.1	4.4	-9.3
CCCCS(=O)(=O)N1CCCC(C(=O)Oc2ccc(Cl)cc2)C1 (configuration not stated)	-0.9	-2.6	11.6	-0.4
N#Cc1cccc(N=c2ssnc2Cl)c1	-0.4	x	29.2*	x
COc1cccc(N2C(=NC(=O)CCC3CCCC3)SC3CS(=O)(=O)CC32)c1 (configuration not stated)	0.0	58.4	5.6	-0.3
CC(C)=CCc1cc([C@@H]2CC(=O)c3ccc(O)c(CC=C(C)C)c3O2)ccc1O	-0.4	-24.0	x	-1.5
CCOC(=O)c1c(NC(=O)CSc2nnc(C)s2)sc2c1CCC(CC)C2 (configuration not stated)	0.1	-14.1	-1.3	-11.9
Clc1ccc(-c2nc3ccccn3c2CN2CCCCC2)cc1	-0.3	22.4	-2.6	-1.6
O=C(Nc1ccccc1N1CCCCC1)c1cnccn1	-0.2	12.7	1.8	97.4*
C[C@@]12C(=O)Nc3cc(Cl)ccc3C(=O)N1[C@H]1c3cc(Br)ccc3OC[C@@H]1[C@@H]2c1ccccc1	x	50.6	x	-0.8
Cc1ccc(C(=O)NC2CCS(=O)(=O)C2)cc1S(=O)(=O)N1CCCCCC1 (configuration not stated)	-0.4	49.0	-14.7	3.8
O=C1CCCCC/C1=N/Nc1ccc(OCc2ccccc2)cc1	2.2	167.6	0.9	99.1*
CCc1ccc(-c2nc(CN3CCCC(C(=O)O)C3)c(C)o2)cc1 (configuration not stated)	0.1	-8.0	-1.8	-2.1
O=C(CCCn1c(=S)[nH]c2ccc(Br)cc2c1=O)NCc1ccccn1	0.9	136.8	21.1	-2.2
Cc1cccc(/N=C/c2c(O)n(Cc3ccc4c(c3)OCO4)c(=O)c3ccccc23)n1	0.1	x	-6.0	0.8
COc1ccc(NC(=S)Nc2ccccc2)c(OC)c1	0.9	18.3	-5.7	-10.7
c1coc(-c2nc3ccccc3nc2-c2ccco2)c1	-0.5	-5.5	12.7	8.7
Cc1nc2c3ccccc3nc(NNC(=O)CCC(=O)NC(C)C)n2n1	-0.4	15.7	26.1	15.7
COc1ccc(NC(=O)COc2ccccc2C(=O)NCC(c2ccccc2)N(C)C)cc1Cl (configuration not stated)	-0.1	130.3	-0.1	-6.8
CN(C)c1cccc(C(=O)N2CCCC(CCC(=O)N3CCN(c4ccccn4)CC3)C2)c1 (configuration not stated)	-0.8	4.9	-6.0	24.5
O=c1[nH][nH]c(-c2ccccc2O)c1C(C[N+](=O)[O-])c1ccc(Br)cc1 (configuration not stated)	0.3	210.4	27.4	87.7*
SMILES	HIF activator	Mot1-301 SUMO	PfM18AAP inh	ALR inh
Cc1nc2c(C(=O)NCCc3ccccc3Cl)c[nH]n2c(=O)c1Cl	0.3	234.3	-1.0	98.7*
CCOC(=O)Cc1csc(SCC(=O)N2CCN(c3ccc(OC)cc3)CC2)n1	0.4	10.6	1.7	87.0*
Cc1cccc(C)c1NC(=O)NC1(C(=O)N2CCCC2)CCCCC1	-0.6	-9.7	-10.6	x
CCCOc1cccc(C(=O)NC(=S)Nc2ccccc2)c1	1.7	-3.3	-6.2	-3.2
COc1ccccc1NS(=O)(=O)c1cccc(C(=O)N/N=C2\CC(=O)CC(C)(C)C2)c1	-0.2	4.6	8.9	92.5*
O=C(CCN1CCOCC1)Nc1cc(C(=O)Nc2ccc(Cl)cc2)ccc1N1CC2CC(C1)c1cccc(=O)n1C2 (configuration not stated)	-0.2	-4.9	2.0	-1.7
Cc1ccsc1C(=O)OCC(=O)N1C(C)CCCC1C (configuration not stated)	x	14.3	x	-5.2
O=C(CSc1ccccc1)N1CCCC(N2CCN(c3ccccc3)CC2)C1 (configuration not stated)	-0.9	14.4	3.3	98.5*
Cc1nc2c(C(=O)NCc3ccccc3Cl)c[nH]n2c(=O)c1Cl	-0.2	2.4	0.2	x
